Bioassay records deposited in PubChem by The Scripps Research Institute Molecular Screening Center.
The list is not random: actives were taken first. Their share in the collection is about 2.3%.
M1 PAM: potentiates human M1 receptor response to acetylcholine; P11229; CHO-K1 hM1, Fluo-8 calcium fluorescence, ACh EC20; 0% = ACh EC20, 100% = maximal ACh; activation, % at 3 µM; 360,000 tested, 0.088% active; in the data active means activation above about 19%, passing the limit was not always enough
Target sequence (P11229 whole entry, looked up): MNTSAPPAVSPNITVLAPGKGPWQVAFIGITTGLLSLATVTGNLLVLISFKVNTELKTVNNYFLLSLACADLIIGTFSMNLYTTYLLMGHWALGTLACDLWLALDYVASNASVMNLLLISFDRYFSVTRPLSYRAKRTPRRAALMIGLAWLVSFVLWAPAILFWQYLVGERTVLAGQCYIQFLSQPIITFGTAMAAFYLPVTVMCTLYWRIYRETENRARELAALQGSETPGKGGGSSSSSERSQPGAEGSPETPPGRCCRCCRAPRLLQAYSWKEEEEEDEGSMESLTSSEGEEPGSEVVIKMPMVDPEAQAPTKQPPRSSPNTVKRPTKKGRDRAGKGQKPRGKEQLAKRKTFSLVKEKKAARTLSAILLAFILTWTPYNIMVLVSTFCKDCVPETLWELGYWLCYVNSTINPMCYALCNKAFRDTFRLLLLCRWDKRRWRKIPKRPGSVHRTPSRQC
CHO-K1 Ca ag: M1 agonist counterscreen hit in parental CHO-K1 cells; 360,000 tested, 0.48% active; Fluo-8 calcium fluorescence; scaled to maximal ATP response, vehicle zero; activation, % at 3 µM; in the data active means activation above about 15%;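 further: untransfected CHO-K1 host cells lacking M1 receptor as counterscreen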
M1 ag: agonists of human M1 muscarinic receptor; CHO-K1 hM1, Fluo-8 calcium fluorescence, agonist mode; 0% DMSO, 100% acetylcholine EC100; activation, % at 3 µM; 360,000 tested, 0.33% active; P11229; AID 588814;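 active means activation above the run's mean compound activation plus 3 SD, cut at about 16% in these data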;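 further: peak over basal fluorescence ratio within a 140 s kinetic read after compound addition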
M1 PAM parental: nonselective activator or artifact in parental CHO-K1 calcium assay; 360,000 tested, 0.02% active; AID 602247; activation, % at 3 µM; ATP EC20, Fluo-8 calcium fluorescence; 0% at ATP EC20, 100% at ATP max;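 active means activation above the run cutoff, the mean activation of all test compounds plus 3 SD, cut at about 40% in these data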;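 further: peak over basal fluorescence ratio in a 140 s read after ATP addition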
M1 antag: antagonists of human M1 muscarinic receptor; P11229; CHO-K1 hM1, Fluo-8 calcium fluorescence, ACh EC80 antagonist; inhibition, % at 3 µM; 360,000 tested, 1.3% active; AID 588852;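 active means percent inhibition above its own plate's cutoff, namely the mean of that plate's compound wells plus 3 SD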;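 further: peak over basal fluorescence ratio during 140 s after agonist addition; 0% = ACh EC80 plus DMSO and 100% = DMSO alone without agonist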
CHO-K1 Ca antag: nonselective inhibitor or artifact in parental CHO-K1 cells | 360,000 tested, 0.6% active | ATP-induced calcium, Fluo-8 fluorescence | inhibition, % at 3 µM | AID 602250;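 active means inhibition above a per-plate cutoff, the plate's mean sample inhibition plus 3 SD, cut at about 24% in these data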;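 further: 0% = DMSO plus EC80 ATP and 100% = DMSO alone without ATP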
Numbers without * were called inactive; . = not tested or not shown.

SMILES | M1 PAM | CHO-K1 Ca ag | M1 ag | M1 PAM parental | M1 antag | CHO-K1 Ca antag
CCOc1ccc(/C=N/Nc2ccc(C(F)(F)F)cc2[N+](=O)[O-])cc1O | -1 | 18* | -6 | -11 | 1 | 10
O=C(O)CCN1C(=O)C(=C2CCCCCC2)SC1=S | 6 | 0 | -3 | 18 | -7 | -2
COc1ccccc1C(CNC(=O)c1ccco1)N1CCCC1 (stereo not drawn) | -30 | 0 | -8 | -18 | 73* | -3
CCC(O)(CCN1CCCCC1)c1ccccc1 (stereo not drawn) | -22 | 0 | -5 | 1 | 76* | -1
CCOc1ccccc1N(C(=O)Nc1cccc(Cl)c1)C1=NC(C)CS1 (stereo not drawn) | 7 | 7 | -10 | 20 | -4 | 2
C=CCNC(=O)c1c(N)n(-c2ccc3c(c2)OCO3)c2nc3ccccc3nc12 | -25 | 1 | -12 | 7 | 69* | -15
CCC1CCCCN1CCCNC(=O)CC1Oc2ccc(C)cc2NC1=O (stereo not drawn) | -26 | 0 | -14 | -10 | 41* | 21
O=C(NCc1ccccn1)[C@@H]1CCCN1C(=O)[C@@H]1CCCN1 | . | 1 | . | 19 | . | -19
CC(=O)c1ccc(OCCCC(=O)Nc2cc(S(=O)(=O)N3CCCCC3)ccc2C)cc1 | 8 | 5 | -1 | 12 | -14 | -1
Cc1ccccc1NC(=O)NC(C)(C)CC(C)(C)C | 2 | 19* | -1 | 13 | -9 | -12
CN1CCN(c2cc(-c3ccc4ccccc4c3)nc3ccnn23)CC1 | -3 | 0 | -2 | -8 | -7 | 4
CC1C(=O)N2CCCc3cc(NC(=O)C(=O)NCCN4CCOCC4)cc1c32 (stereo not drawn) | -14 | 0 | -1 | -30 | 37* | 20
CSCCC(C)N1CCC(Oc2ccc(C(=O)N3CCCC3)cc2)CC1 (stereo not drawn) | -4 | 0 | -6 | 19 | 12 | 2
O=C(Nc1ccccn1)c1cccs1 | 7 | 0 | 0 | 20 | -32 | -17
O=c1ccnc(SCc2ccccc2Cl)[nH]1 | 7 | 0 | -2 | -8 | 6 | 28*
CC(=O)c1ccc(NC(=O)CCOc2cc(C)ccc2C)cc1 | 3 | 4 | -5 | 19 | -3 | -4
O=C(NCc1cccs1)c1cc(S(=O)(=O)N2CCOCC2)c(Cl)cc1Cl | 7 | 9 | 0 | 9 | -12 | -2
Cn1c(SCC(N)=O)nnc1C1CCN(S(=O)(=O)c2ccccc2C(F)(F)F)CC1 | -5 | 1 | -1 | 16 | -6 | -14
Cc1ccc(S(=O)(=O)N2CCNC(=O)CC2)cc1 | 10 | 23* | -5 | 7 | -5 | -4
Cc1cc(C)nc(N2CCCC(C(=O)NCc3ccc4c(c3)OCO4)C2)n1 (stereo not drawn) | 4 | 0 | -4 | 9 | -7 | -17
CCOC(=O)Cn1nc(C)c(NC(=O)CCc2ccccc2)c1C | 5 | 0 | -5 | 2 | -6 | 3
COc1ccc(Cc2nnc(NC(=O)c3ccccc3F)s2)cc1OC | 13 | 1 | 1 | 10 | -16 | -2
O=C(Cn1ccc([N+](=O)[O-])n1)NCc1nc2ccccc2[nH]1 | 3 | 17* | -5 | 18 | 7 | 0
N#C/C(=N\Nc1ccc(Cl)cc1)C(=O)c1ccsc1 | 0 | 13 | 5 | -3 | 12 | 24*
Cc1ccc(S(=O)(=O)Nc2ccc3c(c2)nc(CCN2CCN(c4ccccn4)CC2)n3C)cc1 | -24 | 8 | -3 | 6 | 79* | -12
Cc1nonc1NC(=O)CSc1nc2ccc(Cl)cc2[nH]1 | 3 | 12 | 1 | -3 | -7 | 34*
O=C(COc1ccccc1)NCC(=O)N/N=C/c1cc(Br)ccc1OCc1ccccc1 | 17 | 1 | -3 | 24 | -19 | -9
CSc1cccc(CN2CCC(CO)(Cc3cccc(C(F)(F)F)c3)CC2)c1 | -17 | 3 | -7 | 0 | 31* | 0
